Z-score data for 98 compounds are collected here from PubChem BioAssay AID1628 (Sanford-Burnham Center for Chemical Genomics, 2009).

About 930 (0.49%) of roughly 190,000 compounds were called active.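 Rule for the calls: active = z-score of insulin promoter reporter brightness in nuclei below -3 at 5 µM, with at least 500 cells counted; inconclusive = wells with under 500 cells, flagged as toxic or sparse; inactive = the rest.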 This is one part of the list. Measured potencies and affinities stand elsewhere.

The assay is described as follows: insulin promoter down-regulators in MIN6 cells, imaging, high-content screening, mouse beta cells (AID 1628). The note with it: MIN6 insulin promoter GFP reporter, at 5 µM, active compounds read low.
Turning to `CC(C)Cn1cc(C(=O)NC2CCN(Cc3ccccc3)CC2)c2c3ccccc3n(C)c2c1=O`, the z-score is -3.06 (active).

As to `CC(=O)NCCN=C(C)c1sc2ccccc2c1O`, the z-score is -3.06 (active).

For `CC1(C)NC(=O)N(CCCCOc2ccc3c(c2)CCC3)C1=O`, the z-score was -1.15 (inactive).

For the compound `Cc1cc(C)nc(SCSc2nc(C)cc(C)n2)n1`, the z-score was 4.55 (inactive).

Consider `N#C/C(=C/c1ccc(N2CCCCC2)o1)c1cccc(F)c1`, for which the z-score is 14.6 (inactive).

Take `COc1cnc(-c2ccccn2)nc1NC(C)C`: the z-score was -4.73 (active).

On to `CC1=C(C(=O)OCc2ccccc2)C(c2ccccc2)NC(=O)N1CCCCCC(=O)O` (stereo not drawn), for which the z-score was -5.52 (active).

`CC(C)(C)NC(=O)/C=C/c1ccc(C(F)(F)F)cc1`: the z-score is -3.15 (active).

Turning to `Cc1cccc(NC(=O)Nc2ccc(C#N)cc2)n1`, the z-score was 3.41 (inactive).

Consider `COC(=O)c1ccc(Cl)c(-c2ccc(/C=N/NC(=O)Nc3ccccc3)o2)c1`, for which the z-score was -3.3 (active).

`O=C1S/C(=C\c2ccc(N3CCOCC3)o2)C(=O)N1c1ccccc1`: the z-score was 12.7 (inactive).

`Cc1ccccc1OCC(=O)OC1CCN(C)CC1`: the z-score is 8.59 (inactive).

As for `CCOC(=O)C1=C(C)NC(=O)NC1c1ccc(N2CCC(c3ccccc3)=N2)cc1` (stereo not drawn), the z-score was 4.29 (inactive).

In the case of `COC(=O)[C@@H](NC(=O)Nc1cccc(OC)c1)C(C)C`, the z-score is 3.01 (inactive).

Consider `COc1cccc(C2C3CN(C)CC=C3C(C#N)=C(N)C2(C#N)C#N)c1OC` (stereo not drawn), for which the z-score was 13.7 (inactive).

As for `CN1/C(=C\C=C(/C#N)C(=O)Nc2ccc(Cl)cc2)C(C)(C)c2ccccc21`, the z-score is 8.8 (inactive).

Regarding `NC1=NC[C@@H](Cc2ccc(O)cc2)N1CCCCC1CCCCC1`, the z-score was -1.05 (inactive).

Regarding `CCOC(=O)c1cnc(-n2nc(C)cc2C)nc1NCc1ccccc1`, the z-score is -3.75 (active).

In the case of `COc1ccccc1N1CCN(c2cc(C)nc3nc(C)nn23)CC1`, the z-score was 1.58 (inactive).

Regarding `CCOc1cc([N+](=O)[O-])cc2c1C(=O)Nc1ccccc1O2`, the z-score was 5.94 (inactive).

For `COc1ccc(C(=O)/C=C/c2ccccc2)c(O)c1`, the z-score was -0.73 (inactive).

For the compound `Cc1csc(SC(C)C(=O)NCC(=O)Nc2ccc(F)c(F)c2F)n1` (stereo not drawn), the z-score was 4.91 (inactive).

On to `COCC(C)n1c(SCC(=O)NC(=O)Nc2ccc3c(c2)OCCO3)nc2ccccc2c1=O` (stereo not drawn), for which the z-score was -4.52 (active).

For the compound `COc1ccc(-n2c(C)cc(C(=O)CSc3nn4c(=O)c(C(C)(C)C)nnc4s3)c2C)cc1`, the z-score is -4.21 (active).

Turning to `Cc1cc(C)nc(SCC(=O)Nc2ccc(N3CCOCC3)c(Cl)c2)n1`, the z-score was -11 (active).

Regarding `COC(=O)c1ccc(N2CCN(S(=O)(=O)c3ccc4ccccc4c3)CC2)c([N+](=O)[O-])c1`, the z-score is -4.04 (active).

In the case of `CCc1nc(C)cn1S(=O)(=O)c1cc(OC)c(C)cc1C`, the z-score is -4.29 (active).

For `CC1=C(C(=O)Nc2ccc(F)cc2)C(c2ccncc2)C2=C(CCCC2=O)N1` (stereo not drawn), the z-score was 1.21 (inactive).

`Cc1ccc(NC(=O)CCn2cccc2)cc1Cl`: the z-score was 3.23 (inactive).

For `COc1ccc(C(c2nnnn2Cc2ccccc2)N2CCN(c3nc4ccccc4s3)CC2)cc1` (stereo not drawn), the z-score was -5.01 (active).

With `O=C(/C=C/c1ccco1)Oc1cc(Br)cc(/C=N/NC(=O)c2ccccc2O)c1`, the z-score was -4.99 (active).

Consider `CCOC(=O)C(C)S(=O)(=O)c1ccc(C(F)(F)F)cn1` (stereo not drawn), for which the z-score is -4.01 (active).

With `c1ccc2c(c1)[nH]c1c(NCC3CCCO3)ncnc12` (stereo not drawn), the z-score is -3.45 (active).

Consider `COc1ccc(Cn2c(=O)sc3ccccc32)cc1OC`, for which the z-score is -3.63 (active).

With `CC(C)(C)c1nc2ccccc2c2nnc(SCC(=O)NCc3ccco3)n12`, the z-score was 1.35 (inactive).

As for `Cc1ccc(OCC2Cn3c(nc4c3c(=O)n(C)c(=O)n4C)O2)cc1` (stereo not drawn), the z-score is -6.54 (active).

With `Cc1[nH]c2ccccc2c1/C=N/Nc1ccc([N+](=O)[O-])cc1S(=O)(=O)Nc1ccc(Cl)cc1`, the z-score is 9.19 (inactive).

Consider `O=C(Nc1cccnc1)c1ccc(S(=O)(=O)c2ccc(Cl)cc2)cc1`, for which the z-score is 1.01 (inactive).

With `COc1cccc(N2CCN(c3ncccn3)CC2)c1`, the z-score was 3.1 (inactive).

As for `Cc1noc(C)c1CSCC(=O)N1CCN(c2ccc(F)cc2)CC1`, the z-score is -3.68 (active).

As for `S=C(Nc1ccccc1Cl)N(CCCN1CCOCC1)Cc1ccco1`, the z-score is -4.9 (active).

For the compound `CCCCN1C(=O)C2(NNc3ccccc3O2)c2ccccc21` (stereo not drawn), the z-score is 4.38 (inactive).

Regarding `CN1/C(=C\C=C(/C#N)C(=O)Nc2ccccc2F)C(C)(C)c2ccccc21`, the z-score was 7.42 (inactive).

As for `COc1cccc(NC(=O)Cn2c(SCC(=O)N3CCOCC3)nc3ccccc32)c1`, the z-score was -4.09 (active).

Consider `Oc1ccc(/C=N/Nc2nc(-c3ccccc3F)nc3ccccc23)c(O)c1`, for which the z-score was 3.69 (inactive).

As to `COc1ccc(NC(=O)CSc2nnc(-c3cccs3)n2C)cc1OC`, the z-score is 3.55 (inactive).

In the case of `O=C(Oc1ccc2ccccc2c1)c1ccco1`, the z-score is -0.59 (inactive).

Regarding `CC(C)C(C)(C#N)NC(=O)CSc1nnc(C(F)(F)F)n1C` (stereo not drawn), the z-score is 3.02 (inactive).

As to `N#C/C(=C/c1ccc(N2CCCCC2)o1)C(=O)NCCc1c[nH]c2ccccc12`, the z-score is 17.5 (inactive).

Turning to `O=C1CN(C(=O)COc2ncnc3ccccc23)c2ccccc2N1`, the z-score was 4.05 (inactive).

In the case of `CN(/C(=N\S(=O)(=O)c1ccccc1)c1ccccc1)c1ccc(O)cc1`, the z-score was 1.42 (inactive).

For `CCOC(=O)CCNC(=O)CNC(=O)OCc1ccccc1`, the z-score is -4.19 (active).

`CCCNC(=O)Cn1cnc2sc(C(=O)N3CCN(Cc4ccc5c(c4)OCO5)CC3)c(C)c2c1=O`: the z-score is 3.66 (inactive).

As for `Cn1c(=O)[nH]c(=O)c2c1nc(N1CCCCC1)n2CCCSc1nc2ccccc2s1`, the z-score was 0.01 (inactive).

`CC(C)N1CCc2c(sc(NC(=O)c3cc4cc([N+](=O)[O-])ccc4s3)c2C(N)=O)C1`: the z-score was 7.47 (inactive).

For the compound `O=C(Nc1ccon1)c1cccc(S(=O)(=O)N2CCCCC2)c1`, the z-score was 3.46 (inactive).

On to `Cc1nc2ccccc2n1CC(=O)NCc1ccccc1`, for which the z-score was -3.91 (active).

Regarding `N#Cc1ccc(CSc2nnc(NC(=O)c3ccc4ncsc4c3)s2)cc1`, the z-score was 4.4 (inactive).

On to `O=C(C1=C[C@H](C2CC2)C[C@H](OCCCCO)O1)N1CCN(Cc2ccccc2)CC1`, for which the z-score was 3.72 (inactive).

For `O=C(Cc1nc(-c2ccc([N+](=O)[O-])cc2)cs1)Nc1ccccc1`, the z-score was 8.58 (inactive).

Consider `CC(=O)N1CCOCCOCCN(C(C)=O)CCOCC1`, for which the z-score was 2.13 (inactive).

As to `O=C1c2cccc3c(O)ccc(c23)C(=O)N1Cc1ccco1`, the z-score is 12.8 (inactive).

Consider `CC(C)Oc1ccccc1C1CC(=O)Nc2cc3c(cc21)OCCO3` (stereo not drawn), for which the z-score is -4.18 (active).

Turning to `Cc1noc(C)c1CS(=O)(=O)c1ccc(Br)cc1`, the z-score is 3.18 (inactive).

Turning to `Cc1ccccc1C(=O)N1CCc2ccccc2C1`, the z-score was 3.99 (inactive).

`O=C(NNS(=O)(=O)c1ccc(F)cc1F)c1csc(-c2cccnc2)n1`: the z-score is -3.45 (active).

Take `C1=C(N2CCOCC2)/C(=C/c2nc3ccccc3[nH]2)CC1`: the z-score is 3.43 (inactive).

On to `CC(C)NC(=O)/C(C#N)=C\c1ccc(N(C)C)o1`, for which the z-score was 11.5 (inactive).

For the compound `Cc1cc(C)c(S(=O)(=O)c2ccccc2C)c(SCC(C)C)n1`, the z-score was -3.18 (active).

As for `COc1cc(C)nc(N2CCCC(C(=O)Nc3cccc(Cl)c3C)C2)n1` (stereo not drawn), the z-score is 3.87 (inactive).

As for `COc1cccc(OCCOc2cccc(/C=N/n3cnnc3)c2)c1`, the z-score was -5.3 (active).

On to `COc1ccc(CNC(=O)/C=C/c2ccco2)cc1OC`, for which the z-score was 1.08 (inactive).

`Cc1cnc(NC(=O)CN2CCN(c3ccccn3)CC2)s1`: the z-score is 3.14 (inactive).

On to `O=C(Nc1ccccc1)N1CCSc2ccccc21`, for which the z-score was -3.05 (active).

As to `O=C(CSc1ncccn1)NC(=O)c1ccccc1`, the z-score is 0.73 (inactive).

With `O=C(CSCC(=O)N1CCCc2ccccc21)Nc1nc(-c2ccccc2)cs1`, the z-score is -4.03 (active).

`Cc1ccc(NC2=NCC(=O)N2C2CCCC2)c(C)c1`: the z-score is 0.57 (inactive).

On to `c1ccc(-c2cnn3c(-c4ccccc4)c(-c4ccccc4)nc3n2)cc1`, for which the z-score was 17 (inactive).

Take `Cc1noc(C)c1COC(=O)c1ccc(S(=O)(=O)NCc2ccco2)cc1`: the z-score was -4.22 (active).

As to `COc1cc(OC)cc(C(=O)Nc2cccc(C(C)=O)c2)c1`, the z-score was 3.53 (inactive).

Turning to `CCn1ncc(Br)c1C(=O)Nc1sc2c(c1C(N)=O)CCC2`, the z-score was 3.46 (inactive).

For the compound `CCOC(=O)N1CCN(C(=O)CSc2ccc3nnc(CCNC(=O)c4ccc(OC)cc4)n3n2)CC1`, the z-score was 3.73 (inactive).

For the compound `Cc1cc2oc(=O)cc(CN3CCN(C/C=C/c4ccccc4)CC3)c2cc1O`, the z-score was -3.48 (active).

Regarding `Cc1ccc(-c2cn3nc(-c4ccccc4)c(-c4ccccc4)nc3n2)cc1`, the z-score was 8.16 (inactive).

In the case of `Cc1nn(C)cc1N1C(=O)c2cccc3c(N)ccc(c23)C1=O`, the z-score was 5.94 (inactive).

As for `O=C1c2cccnc2C(=O)N1Cc1ccco1`, the z-score is 2.51 (inactive).

On to `CCCS(=O)(=O)N1CCN(Cc2ccccc2C(F)(F)F)CC1`, for which the z-score is -0.28 (inactive).

As to `CCSc1ccc(C(=O)Nc2ccc(Br)cn2)cc1[N+](=O)[O-]`, the z-score was 1.11 (inactive).

With `Cc1ccc2nc(NCCC(=O)O)nc(-c3ccccc3)c2c1`, the z-score was 4.16 (inactive).

Take `O=C(NC1(C(F)(F)F)NC(=O)N(c2ccc(F)c(Cl)c2)C1=O)c1ccncc1` (stereo not drawn): the z-score was 4.5 (inactive).

For `NC(=O)c1ccc(NC(=O)COC(=O)c2c3c(nc4ccccc24)/C(=C\c2cccs2)CCC3)cc1`, the z-score was -3.07 (active).

Take `Cc1cc(C)n(-c2ccc(C(=O)OCC(=O)N(CC(C)C)C3CCS(=O)(=O)C3)cc2)n1` (stereo not drawn): the z-score is 3.33 (inactive).

Take `CS(=O)(=O)N(CCc1ccccc1)CC(=O)N1CCN(Cc2ccccc2)CC1`: the z-score was 0.33 (inactive).

Consider `O=c1c(N2CCOCC2)c(N2CCOCC2)c1=O`, for which the z-score is 3.02 (inactive).

With `COc1ccc(-c2csc(N(CCCN3CCOCC3)C(=O)c3ccco3)n2)cc1`, the z-score was -4.01 (active).

For `O=C(Nc1ccc(N2CCN(C(=O)c3ccco3)CC2)c(Cl)c1)c1cc2ccccc2o1`, the z-score is -5.03 (active).

Regarding `CCCCN1C(=O)/C(=C/C=C2/CC(C)(C)CN2C)SC1=S`, the z-score is 16.2 (inactive).

In the case of `COc1ccc(CCNc2oc(COc3ccccc3Cl)nc2C#N)cc1OC`, the z-score was -3.1 (active).
